Experimental data reported in PubChem BioAssay (NCI).
About 83,000 compounds went through this panel and 20% of them were active in at least one assay; those are over-represented in the sample as a whole.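 Cells were grown in 96-well plates and exposed to the test compound at a single concentration for 48 hours; results are reported as percent growth, with values below 10 considered active.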 A number with no mark means an inactive call. Active and inactive are the calls of the source.

test system: HL-60(TB) leukemia; assay: NCI-60 one-dose screen, 48 h (100 = growth as untreated, 0 = no growth, -100 = all killed); details: 10 µM unless noted

Compound | growth
NC(=N\N=C/c1ccc(O)cc1)/C(N)=N\N=C/c1ccc(O)cc1 | 25.9%
NN1CCOC(c2ccccc2)C1 (stereo unspecified) | -22.4% (active)
c1ccc(-c2nc3sc(-c4ccccc4)cn3n2)cc1 | 78.8%
CS(=O)CC1=NC(=N)N=C1CS(C)=O (stereo unspecified) | 91.2%
COc1ccc2oc(=O)cc(C3c4ccc([nH]4)C(c4cc(=O)oc5ccc(OC)cc45)c4ccc([nH]4)C(c4cc(=O)oc5ccc(OC)cc45)c4ccc([nH]4)C(c4cc(=O)oc5ccc(OC)cc45)c4ccc3[nH]4)c2c1 (stereo unspecified) | -14.5% (active)
CCCCCCCCCCCCCCCCN(C(C)c1ccccc1)S(=O)(=O)c1ccc(OC)c(N)c1 (stereo unspecified) | 98.2%
